Tg IFNy HTS – T. gondii growth inhibition with IFN-gamma, primary screen, cell-based; Toxoplasma gondii growth in IFN-gamma-treated host cells; hits give low values; activity change, negative = inhibition, % (concentration not given with the values); 69,000 compounds, 3.8% hits; in the data active = activity change below about -70%, passing the limit was not always enough;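 note: host cells are HeLa cells infected with Toxoplasma gondii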
* = called active by the depositor; i = inactive; ! = not confirmed by another sample. Only a selection was taken, and hits are over-represented in it overall.

SMILES	Tg IFNy HTS
C=CCN1Cc2cnn(C)c2C(COCC2CC2)C1 (configuration not stated)	-11
CCCn1nnnc1SCC(=O)NCc1ccc(OC)cc1	4
Cc1ccccc1CCC1CCCN(CC(=O)NC2CC2)C1 (configuration not stated)	11
O=C(c1ccc(=O)[nH]c1)N1C[C@@H]2C3CCC(CC3)[C@@H]2C1	2
Cn1nc(C(F)(F)F)c2cc(-c3nc(-c4ccc(C(F)(F)F)cc4)no3)sc21	27
CN(C)CC(=O)NCCC1CCCCN1 (configuration not stated)	-5
NC(=O)C(c1ccccc1)(c1ccc(F)cc1)c1ccc(F)cc1	15
C=CC(=O)Nc1cccc(Oc2nc(Nc3ccc(N4CCN(C)CC4)cc3OC)ncc2Cl)c1	-67
CCOc1ccc(-c2nc(CN3CCN(C(=O)Nc4ccccc4)CC3)c(C)o2)cc1	-5
CS(=O)(=O)N1CCCC12CCN(C(=O)c1cscn1)C2 (configuration not stated)	5
O=C(Nc1ncn[nH]1)c1sc2ccccc2c1Cl	11
Cn1ccnc1-c1cnc(NCc2ccccn2)nc1-c1ccco1	26
FC(F)(F)CCc1ccnc(NCc2csc(-c3ncccn3)n2)n1	3
CCc1ccc(S(=O)(=O)N2Cc3c(CN4CCCCC4)nn(C)c3C2)cc1	3
C/C=C/c1ccc(C2[C@@H]3CN(C(=O)Nc4ccc(C(F)(F)F)cc4)C[C@H]2N3)cc1 (some centres not stated)	-79*!
COCc1cncc2c1CCN(C(=O)c1ccncc1)C2	-98*
CCCc1ccc(C(=O)N2Cc3c(CN4CCCCC4)nn(C)c3C2)cc1	-79*
Cn1c(C(=O)N2CCOCC2)nc2c1CCN(Cc1ccccc1)C2	-4
COc1c(CN2CCC3(CC2)NC(=O)N(Cc2ccccc2)C3=O)c(C)nn1C	8
CN(C)S(=O)(=O)c1ccc2c(c1)cc(C(=O)NCc1ccc(Cl)cc1)n2Cc1ccncc1	-42
O=C(CN1C(=O)COCC1=O)NCC1CCN(C2CCCC2)C1 (configuration not stated)	3
Nc1nc(Cl)nc2c1ncn2[C@@H]1O[C@H](CO)[C@@H](O)[C@@H]1F	-74*
O=C(c1cc2cccnc2n(Cc2ccc(F)cc2)c1=O)N1CCCC1	50
O=C(N1CCCCC1)C1(Cc2cc(C3CCOC3)no2)CCCNC1 (configuration not stated)	3
c1ccc(Oc2cccc3cccnc23)nc1	70
SMILES	Tg IFNy HTS
COc1ccc(-c2csc(C(N)=O)c2)cn1	-20
CC(=O)N1CCC2(CC1)CC(NC(=O)[C@H]1CCCO1)c1ccccc1O2 (some centres not stated)	-8
Cc1nc(C)c(C(=O)N2CCCC2c2ccc(Cc3cccc(F)c3)cn2)o1 (configuration not stated)	4
COc1ccc(-c2nc(C)c(CCNC(=O)c3ccc(Cl)cc3)s2)cc1	314
c1ccc(COCC2NCCc3[nH]cnc32)cc1 (configuration not stated)	15
COc1ccc(C(N)=O)cc1-c1ccc(-n2cccn2)cc1	5
CN(C)C(=O)N1CCC(c2nnc3ccc(C(=O)Cc4ccccn4)cn23)C1 (configuration not stated)	-23
CCn1cc(Cn2ccnc2-c2ccc3occc3c2)cn1	2
C=CC(=O)N1Cc2nnn(C)c2C(COCCN2CCCC2)C1 (configuration not stated)	19
CC(=O)NC1=NN(C(C)=O)C(C)(c2ccccc2)S1 (configuration not stated)	-77*!
O=C(CSC(=O)c1ccco1)Nc1cc(C(F)(F)F)cc(C(F)(F)F)c1	-43
Cc1nc(CN2CC3CC(C(=O)CCN(C)C)C(C2)O3)cs1 (configuration not stated)	53
COc1cccc2c(=O)c(C(=O)NCc3cccnc3)c[nH]c12	-8
CC(C)c1ccc(NS(=O)(=O)c2cc3c4c(c2)CCN4C(=O)CC3)cc1	-77*
O=S(=O)(c1ccccc1Cl)N1CCC2(CC1)Nc1cc(F)ccc1-n1cccc12	13
O=C(NCc1cccc(Cl)c1)c1c(O)c2cccnc2n(-c2ccccc2)c1=O	-83*
CCO[C@H]1CC[C@@H]2[C@H]1OCCN2S(=O)(=O)c1c(C)nn(C)c1C	-5
COc1cccc(-n2c(=O)c(C(=O)NCc3ccccc3Cl)c(O)c3cccnc32)c1	-91*
O=C(Cc1c(F)cccc1Cl)NC(=O)NCCc1c(F)cccc1Cl	-83*
CCn1c(C2CCCN(C(=O)c3cccnn3)C2)nn(CCN(C)C)c1=O (configuration not stated)	1
C=CCN1C(=O)COC2(CCN(Cc3ccc(C)s3)CC2)C1C (configuration not stated)	-20
CC1=C(C(=O)N2CCN(c3ccc([N+](=O)[O-])cc3)CC2)C2(CCN(Cc3ccccc3)CC2)OC1=O	131
CCOCCOC(=O)COc1ccc2c(=O)c(Oc3cccc(C)c3)coc2c1	-24
CC1CCCN(C(=O)c2nc(-c3ccc(Cl)cc3)n3c2CCCCC3)C1 (configuration not stated)	-97*
Cc1ccc(NC(=O)Cc2nn(C)c(=O)c3ccccc23)cc1C	-53
SMILES	Tg IFNy HTS
CC(O)c1cccc(-c2cc(NC3CCNCC3)nc3[nH]ccc23)n1 (configuration not stated)	-93*
Cc1[nH]c(/C=C2\C(=O)Nc3ccc(S(=O)(=O)N(C)c4cccc(Cl)c4)cc32)c(C)c1C(=O)N1CCN(C)CC1	-64
O=C(Nc1ccncc1)c1cc([N+](=O)[O-])ccc1Cl	-82*
CCC1=NC2(CCC(C(=O)Nc3ccc(C)nc3)CC2)C(=O)N1C (configuration not stated)	-26
C=CCN1CC[C@H]2CN(Cc3ccsc3)C[C@H]2C1=O	175
CCn1cc(C(CNC(=O)Nc2ccc(OC)cc2OC)c2cccnc2)c2ccccc21 (configuration not stated)	i
O=C(c1cc2cccnc2n(Cc2ccc(F)cc2)c1=O)N1CCCCCC1	-12
Cc1ccc(CC2(NC(=O)c3cnc(C4CC4)[nH]c3=O)CC2)cc1	-3
CC1CCN(CC(C)(C)NC(=O)c2cc(-c3ccncc3)c3cnccc3n2)CC1	-14
CCOc1ccc(-c2cnc(-c3cc(CC)no3)[nH]2)cc1	6
CC(C)c1nc(CCN(C)C(=O)c2nc3c(s2)CCCC3)no1	2
Cc1cccc(CN2CCC3(CCN(Cc4ccoc4)C3)C2=O)c1 (configuration not stated)	-5
FC(F)(F)C(Sc1ccccc1)=C(Sc1ccccc1)Sc1ccccc1	-80*
CC(=O)Nc1ccc(C#CC2(NC(=O)CNC3CCS(=O)(=O)C3)CCCCC2)cn1 (configuration not stated)	100
COc1cccc(CNC(=O)c2c(O)c3cccnc3n(-c3ccccc3)c2=O)c1	-66
CN(CC1(CO)CCCC1)c1ccnc(C(=O)NCc2cccnc2)c1	39

Assay outcomes (PubChem)
